{"source": "PubChem BioAssay", "note": "Values without a mark were called inactive. No rule for the calls is given here."}
{"target": "Pantothenate synthetase (Mycobacterium tuberculosis (strain ATCC 25618 / H37Rv)) (UniProt P9WIL5)", "sequence (P9WIL5 whole entry, looked up)": "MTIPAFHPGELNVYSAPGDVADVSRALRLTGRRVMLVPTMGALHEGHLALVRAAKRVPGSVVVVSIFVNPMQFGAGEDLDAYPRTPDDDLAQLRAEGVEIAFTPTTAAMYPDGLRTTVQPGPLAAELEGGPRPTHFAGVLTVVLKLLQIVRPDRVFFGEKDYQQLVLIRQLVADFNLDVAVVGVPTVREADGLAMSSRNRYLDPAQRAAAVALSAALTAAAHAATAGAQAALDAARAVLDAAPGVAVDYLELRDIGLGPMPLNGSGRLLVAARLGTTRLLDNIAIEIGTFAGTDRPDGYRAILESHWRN", "test": "Coupled enzyme confirmation of inhibitors against recombinant Mtb PanC (AID 375);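 also: 0% = full reaction with vehicle and 100% = no enzyme background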", "conditions": "coupled enzyme assay; at 10 µM, active compounds read high", "units": {"inhibition": "%"}}
{"compound": "O=c1c2nnn(Cc3ccc(Cl)cc3)c2ncn1Cc1ccc(F)cc1", "inhibition": 0}
{"compound": "CNC(=O)c1nnn(Cc2ccccc2)c1NC(C)=O", "inhibition": 2}
{"compound": "O=C1NC(c2cccs2)Nc2ccccc21", "note": "(centres undefined)", "inhibition": 0}
{"compound": "Cc1sc2nc3n(c(=O)c2c1C)NC(=O)CC3", "inhibition": 0}
{"compound": "N/C(=N/O)c1nc(N2CCCC2)nc(N(c2ccccc2)c2ccccc2)n1", "inhibition": 7}
{"compound": "O=S(=O)(c1ccc2ccccc2c1)N1CCCCC1", "inhibition": 0}
{"compound": "Cn1cccc1Cc1nnc(SCC(=O)Nc2ccc(F)cc2F)n1-c1ccc(F)cc1", "inhibition": 4}
{"compound": "CC(=O)Nc1ccccc1O", "inhibition": 9}
{"compound": "CCOC(=O)c1[nH]c(C)c(C(=O)NCc2ccccn2)c1C", "inhibition": 0}
{"compound": "Cn1c(NC(=O)c2cccc(Cn3cc(Cl)cn3)c2)nc2ccccc21", "inhibition": 8}
{"compound": "CCC(=O)Nc1ccc(Cl)c(NC(=O)C(C)C)c1", "inhibition": 3}
{"compound": "CCCS(=O)(=O)N1CCCC(C(=O)NC2CCCC(C)C2C)C1", "note": "(centres undefined)", "inhibition": 0}
{"compound": "O=C(CCN1C(=O)COc2ccccc21)NCCCN1CCN(c2ccccc2F)CC1", "inhibition": 0}
{"compound": "COC1=CC(=O)CC(C)C12Oc1c(Cl)c(OC)cc(OC)c1C2=O", "note": "(centres undefined)", "inhibition": 0}
{"compound": "COCc1ccccc1Cn1cnc2c1c(=O)n(C)c(=O)n2C", "inhibition": 3}
{"compound": "OC(CNCCc1ccccc1)c1ccccc1", "note": "(centres undefined)", "inhibition": 2}
{"compound": "CN(C)C(=O)CN(C)S(=O)(=O)c1ccc(Cl)cc1", "inhibition": 0}
{"compound": "COc1ccc2[nH]c(C)c(CCN3C(=O)OC(C)(C)C3(C)O)c2c1", "note": "(centres undefined)", "inhibition": 0}
{"compound": "CCC(=O)Nc1cccc(Br)c1", "inhibition": 2}
